# BoNT A protease: BoNT A light chain protease inhibition; multiplex microsphere protease substrate cleavage, flow cytometry; inhibition, % at 10 µM; hit rate 0.17% among 360,000; AID 588499; further: plate controls were buffer without enzyme for full effect and enzyme alone for no effect
# Bead autofluor: compound fluorescence in toxin protease inhibitor counterscreen | compound autofluorescence counterscreen, microsphere flow cytometry; active compounds read high | fluorescence intensity (concentration not given with the values) | hit rate 3.1% among 360,000; in the data active means fluorescence intensity above about 16000; inconclusive means no clear call, values can overlap the other calls
# Anthrax LF inh2: anthrax lethal factor protease inhibition; multiplex microsphere protease cleavage assay, LF; hit rate 0.12% among 360,000; inhibition, % at 10 µM; AID 588501; further: plate controls were buffer without enzyme for full effect and enzyme alone for no effect
# Target sequence (P15917 whole entry, looked up): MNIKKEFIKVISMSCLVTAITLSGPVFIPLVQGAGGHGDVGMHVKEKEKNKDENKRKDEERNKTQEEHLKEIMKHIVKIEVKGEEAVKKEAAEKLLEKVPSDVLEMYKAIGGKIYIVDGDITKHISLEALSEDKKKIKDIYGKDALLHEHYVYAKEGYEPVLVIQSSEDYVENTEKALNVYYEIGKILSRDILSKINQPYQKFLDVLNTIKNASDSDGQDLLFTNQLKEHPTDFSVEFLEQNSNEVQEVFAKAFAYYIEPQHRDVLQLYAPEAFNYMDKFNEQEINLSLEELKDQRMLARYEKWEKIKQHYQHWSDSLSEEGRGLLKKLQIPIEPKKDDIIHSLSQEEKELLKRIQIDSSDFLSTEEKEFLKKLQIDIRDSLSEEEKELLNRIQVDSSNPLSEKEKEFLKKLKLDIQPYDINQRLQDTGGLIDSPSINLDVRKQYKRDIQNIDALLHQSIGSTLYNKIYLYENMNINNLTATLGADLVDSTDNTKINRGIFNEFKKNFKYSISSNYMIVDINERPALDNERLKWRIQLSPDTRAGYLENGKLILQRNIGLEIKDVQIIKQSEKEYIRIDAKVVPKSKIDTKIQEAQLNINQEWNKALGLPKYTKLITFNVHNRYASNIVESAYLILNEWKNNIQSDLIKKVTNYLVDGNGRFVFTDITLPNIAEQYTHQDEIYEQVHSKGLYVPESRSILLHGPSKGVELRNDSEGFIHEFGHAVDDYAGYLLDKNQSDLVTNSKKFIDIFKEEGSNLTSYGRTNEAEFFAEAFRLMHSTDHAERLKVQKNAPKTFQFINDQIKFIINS
# BoNT F protease: inhibitors of Botulinum neurotoxin F light chain protease | hit rate 0.22% among 360,000 | AID 588497 | inhibition, % at 10 µM | Multiplex microsphere protease cleavage assay, flow cytometry; in the data active means inhibition above about 35%, passing the limit was not always enough; inconclusive means no clear call, values can overlap the other calls; further: plate controls were buffer without enzyme for full effect and enzyme alone for no effect
# MazF activator: activators of E. coli MazEF toxin-antitoxin RNase; P0AE70; FAM/BHQ RNA-DNA oligo cleavage fluorescence, 5 h; activation, % at 20 µM; hit rate 0.32% among 350,000; AID 504720; in the data active means activation above about 50%
# * hit, by the source's call; ? = inconclusive; . = no result shown. Most compounds without a hit are left out; they make up all but 3.7% or so of the library. Unless noted, no stated cut-off is given here; in the data, active means inhibition above about 30%; inconclusive means no clear call, values can overlap the other calls; inactive means below that.
SMILES,BoNT A protease,Bead autofluor,Anthrax LF inh2,BoNT F protease,MazF activator
CCOc1ccccc1-c1nc(-c2cc3ccc(C)cc3[nH]c2=O)no1,2,16326*,0,5,6
CCOc1ccc(NC(=O)c2ccccc2OCC(=O)c2ccc(C)cc2)cc1,-1,23534*,0,2,1
COc1ccc(-c2cc(C(=O)N3CCCCC3)no2)cc1OC,-1,23544*,0,-1,3
CN(C)CCN1C(=O)C(=O)/C(=C(/O)c2ccc(F)cc2)C1c1ccccc1F (stereo unspecified),1,22555*,-10,3,5
COc1ccc(-c2ccc(C(=O)NCC3CCOCC3)c3occc23)c(C)c1,0,3879,-3,5,.
OCc1nc2ccccc2n1CC(O)Cn1ccc2ccccc21 (stereo unspecified),-1,4569,-3,-6,4
COc1ccc(OC)c(NC(=O)CNC(=O)c2cccs2)c1,?,21327*,-5,1,7
O=C(Nc1ccc(-c2nc3ccccc3o2)cc1)c1ccc2c(c1)OCO2,0,16511*,-2,0,-11
Clc1ccc(Nc2nc3ccccc3n3nnnc23)cc1,1,20275*,-3,1,22
Cc1nnc(SCC(=O)N2CCC(c3noc4ccc(F)cc34)CC2)s1,0,10796,1,-3,2
CC1=C(C(=O)N2CCOCC2)C(c2ccccc2F)C2=C(CC(C)(C)CC2=O)N1 (stereo unspecified),2,19197*,-3,2,8
COc1ccc(-n2c(SCC(=O)Nc3ccc4c(c3)OCO4)nc3ccccc3c2=O)cc1,-2,23540*,-6,-8,-6
CCCc1[nH]n(-c2nc3ccccc3s2)c(=O)c1C=NCC1CCCO1 (stereo unspecified),5,19952*,-6,6,2
COc1ccc(-n2nc(C(=O)NCC(=O)NCCCN3CCN(C)CC3)c3ccccc3c2=O)cc1,0,3472,9,24,-2
COc1ccc(-c2c(NC(=O)c3ccco3)oc3c(C)cccc3c2=O)cc1,0,4023,-3,4,0
O=S1(=O)N[C@H](Cc2ccccc2)COc2cc(N3CCN(Cc4ccccc4F)CC3)ccc21,0,5760,-4,-8,.
CC(=O)C(N=Nc1ccccc1)(Sc1nnc(-c2ccccc2)n1-c1ccccc1)C(=O)Nc1ccccc1 (stereo unspecified),3,19172*,-3,4,-3
COc1ccc(OCc2nn3c(Cn4cnc5ccccc54)nnc3s2)cc1,-2,16600*,-5,-2,-12
O=C(NCc1ccco1)c1sc(=S)n2c1[nH]c(=O)c1ccccc12,?,22207*,0,3,0
O=C(/C=N/O)Nc1ccccc1C(=O)O,1,22836*,-1,4,-4
Cc1ccccc1-c1cc(C(=O)O)n(CC2CC(c3cccnc3)=NO2)n1 (stereo unspecified),0,3922,-4,1,10
COCc1c(C(=O)Nc2cccc(S(=O)(=O)N3CCCCC3)c2)oc2ccccc12,0,2973,-6,-1,-2
O=C(O)CSc1nc2c(c(=O)[nH]1)CCCC2,-8,24867*,-2,-9,3
CCOc1ccccc1N=c1oc2cc(O)ccc2cc1C(=O)NCC1CCCO1 (stereo unspecified),-1,16487*,-5,-3,-7
C#CCN1[C@@H]2CCN(C2)c2cc(Br)ccc2S1(=O)=O,0,3389,-3,2,4
SMILES,BoNT A protease,Bead autofluor,Anthrax LF inh2,BoNT F protease,MazF activator
NC(=O)c1nn(-c2ccccc2)c(=O)cc1O,0,22915*,0,0,-1
Cc1ccc(N(C(=O)Cn2nnc(-c3ccccc3F)n2)C(C(=O)NC2CCCC2)c2ccncc2)cc1 (stereo unspecified),0,3878,14,4,6
c1ccc(C2CCC(N3CCN(c4ccccc4)CC3)CC2)cc1 (stereo unspecified),-1,4166,-7,?,-3
COc1ccc(N2CCN(C(=O)CSc3ncccc3-c3nc4ccccc4[nH]3)CC2)cc1,3,20130*,5,-2,-3
Cc1noc(C)c1C(=O)OCC(=O)Nc1ncc(C(F)(F)F)cc1Cl,-1,3559,-2,0,2
CCCNS(=O)(=O)c1ccc2c(c1)n(C)c(=O)n2C,1,4741,-3,4,1
O=C(OCc1ccccc1)C1CCCN1C(=O)c1ccccc1[N+](=O)[O-] (stereo unspecified),?,20292*,-1,1,-5
N#C/C(=N\O)c1nc2ccccc2s1,0,4524,-4,-2,9
CN(Cc1ccccc1)C(=O)Cn1c(=O)c2cccn2c2cccnc21,0,5812,0,-6,-1
CCCS(=O)(=O)Nc1cc(C(F)(F)F)ccc1OCCOC,-1,24565*,0,1,-4
O=C(NCC1CCCN1S(=O)(=O)c1cccs1)C(=O)Nc1ccccc1Cl (stereo unspecified),2,10701,4,12,-9
COc1ccc2cc(CO)n(C)c2c1,1,3511,-8,-17,8
CCCOc1ccc(-c2nn(-c3ccccc3)cc2/C=C2\SC(=S)N(C3CCS(=O)(=O)C3)C2=O)cc1 (stereo unspecified),49*,5968,47*,40*,-128
Cc1ccnc(-n2c(-c3ccccc3)nc3ccccc3c2=O)c1,4,19731*,0,1,0
COc1ccc(C(=O)NNC(=O)CSc2nnc(-c3ccc(O)cc3)n2C)cc1,0,3444,-3,0,7
Cc1cccc(Nc2ncccc2C(=O)NCc2cccs2)c1C,-1,4311,-1,-3,-2
CCc1nnc(NC(=O)CSc2nc3ccccc3o2)s1,1,22539*,-1,2,-5
COc1ccccc1NC(=O)c1c[nH]c2ccccc12,0,3839,7,0,-17
CCOc1ccc(C(=S)N2CCOCC2)cc1OCC,-1,23260*,2,0,2
CCC(C)Nc1nc(-c2cccc(OC)c2O)nc2ccccc12 (stereo unspecified),-1,3087,-3,?,6
Cc1ccc(NC(=O)C2C(C(=O)O)C3C=CC2C32CC2)cc1 (stereo unspecified),0,19275*,-9,1,-2
CCN1CCN(Cc2c(OC)ccc3ccccc23)CC1,4,19532*,0,4,6
N#Cc1nc(-c2ccco2)oc1N1CCN(c2ccccc2)CC1,0,3193,-2,6,-1
